Laboratory results: PubChem BioAssay (EPA / NIEHS)
Results filed as inconclusive are left out. The source made the active and inactive calls. How the source made its calls: active means hit-call score of the fitted dose curve at least 0.9, where 1 is the maximum; inconclusive means response in the unintended direction; inactive means score below 0.9.

What follows are compounds tested against human Phosphodiesterase 10 (PDE10), PDE10A (gene 10846) (UniProt Q9Y233) (assay: NVS_ENZ_hPDE10: NovaScreen (NVS) Enzymatic Assay for human Phosphodiesterase 10 (PDE10) (AID 2283195)).
Outline: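 PDE10A, cell-free; 1 h incubation; fluorescence intensity + electrophoretic mobility shift separating substrate/product; DMSO = baseline; 25 uM duplicate primary, CRC up to 50 uM.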

Sequence of human Phosphodiesterase 10 (PDE10), PDE10A (gene 10846) (Q9Y233 whole entry, looked up): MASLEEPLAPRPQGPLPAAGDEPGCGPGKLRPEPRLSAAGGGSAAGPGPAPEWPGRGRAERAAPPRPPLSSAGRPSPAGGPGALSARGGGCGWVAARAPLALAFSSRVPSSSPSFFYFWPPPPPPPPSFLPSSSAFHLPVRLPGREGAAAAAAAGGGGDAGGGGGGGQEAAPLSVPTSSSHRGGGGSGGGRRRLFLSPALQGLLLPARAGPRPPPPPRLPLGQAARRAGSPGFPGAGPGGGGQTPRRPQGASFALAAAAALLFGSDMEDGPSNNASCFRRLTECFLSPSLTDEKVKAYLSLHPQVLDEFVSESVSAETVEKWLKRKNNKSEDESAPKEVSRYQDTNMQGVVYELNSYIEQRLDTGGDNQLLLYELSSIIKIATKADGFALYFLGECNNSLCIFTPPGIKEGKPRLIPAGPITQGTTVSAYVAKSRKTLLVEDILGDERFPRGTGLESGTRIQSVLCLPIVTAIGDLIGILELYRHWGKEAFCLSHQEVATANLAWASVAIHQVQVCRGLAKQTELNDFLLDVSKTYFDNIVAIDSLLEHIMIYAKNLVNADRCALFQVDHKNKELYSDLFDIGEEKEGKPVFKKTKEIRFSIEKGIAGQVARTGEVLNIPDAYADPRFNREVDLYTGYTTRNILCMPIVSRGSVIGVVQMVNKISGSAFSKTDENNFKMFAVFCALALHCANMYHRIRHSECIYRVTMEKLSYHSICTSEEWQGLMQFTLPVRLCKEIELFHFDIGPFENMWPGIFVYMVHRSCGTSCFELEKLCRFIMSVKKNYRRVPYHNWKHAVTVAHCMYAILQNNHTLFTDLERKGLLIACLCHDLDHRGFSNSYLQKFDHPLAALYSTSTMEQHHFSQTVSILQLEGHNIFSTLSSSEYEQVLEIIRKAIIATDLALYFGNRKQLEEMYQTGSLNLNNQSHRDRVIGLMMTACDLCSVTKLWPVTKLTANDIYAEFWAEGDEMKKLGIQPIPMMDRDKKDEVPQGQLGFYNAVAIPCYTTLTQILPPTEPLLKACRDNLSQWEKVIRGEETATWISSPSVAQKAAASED

Compound	outcome	AC50
CN(CCCC(=O)c1cccnc1)N=O	inactive	
Nc1ncc([N+](=O)[O-])s1	inactive	
ClCCBr	inactive	
O=C(Cl)c1ccc(Cl)cc1	inactive	
ClC1=C(Cl)[C@]2(Cl)[C@@H]3[C@@H](Cl)[C@@H](Cl)C[C@@H]3[C@@]1(Cl)C2(Cl)Cl	inactive	
Nc1cccc2ccccc12		9.86 µM (active)
CC(Br)C(=O)O (stereo not drawn)	inactive	
CCCCC(CC)CO[N+](=O)[O-] (stereo not drawn)	inactive	
COc1cccc(C=O)c1	inactive	
Nc1ccc(Cl)cc1C(=O)c1ccccc1	inactive	

The compounds below were run against human Phosphoinositide 3-kinase alpha (PI3Ka), PIK3CA (gene 5290) (UniProt P42336) (assay: NVS_ENZ_hPI3Ka: NovaScreen (NVS) Enzymatic Assay for human Phosphoinositide 3-kinase alpha (PI3Ka) (AID 2283196)).
Outline: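 Duplicate single-point screen (25 uM), then singleton dose-response (max 50 uM) for compounds meeting the threshold. Cell-free kinase reaction, 1 h; fluorescent mobility-shift readout.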

Sequence of human Phosphoinositide 3-kinase alpha (PI3Ka), PIK3CA (gene 5290) (P42336 whole entry, looked up): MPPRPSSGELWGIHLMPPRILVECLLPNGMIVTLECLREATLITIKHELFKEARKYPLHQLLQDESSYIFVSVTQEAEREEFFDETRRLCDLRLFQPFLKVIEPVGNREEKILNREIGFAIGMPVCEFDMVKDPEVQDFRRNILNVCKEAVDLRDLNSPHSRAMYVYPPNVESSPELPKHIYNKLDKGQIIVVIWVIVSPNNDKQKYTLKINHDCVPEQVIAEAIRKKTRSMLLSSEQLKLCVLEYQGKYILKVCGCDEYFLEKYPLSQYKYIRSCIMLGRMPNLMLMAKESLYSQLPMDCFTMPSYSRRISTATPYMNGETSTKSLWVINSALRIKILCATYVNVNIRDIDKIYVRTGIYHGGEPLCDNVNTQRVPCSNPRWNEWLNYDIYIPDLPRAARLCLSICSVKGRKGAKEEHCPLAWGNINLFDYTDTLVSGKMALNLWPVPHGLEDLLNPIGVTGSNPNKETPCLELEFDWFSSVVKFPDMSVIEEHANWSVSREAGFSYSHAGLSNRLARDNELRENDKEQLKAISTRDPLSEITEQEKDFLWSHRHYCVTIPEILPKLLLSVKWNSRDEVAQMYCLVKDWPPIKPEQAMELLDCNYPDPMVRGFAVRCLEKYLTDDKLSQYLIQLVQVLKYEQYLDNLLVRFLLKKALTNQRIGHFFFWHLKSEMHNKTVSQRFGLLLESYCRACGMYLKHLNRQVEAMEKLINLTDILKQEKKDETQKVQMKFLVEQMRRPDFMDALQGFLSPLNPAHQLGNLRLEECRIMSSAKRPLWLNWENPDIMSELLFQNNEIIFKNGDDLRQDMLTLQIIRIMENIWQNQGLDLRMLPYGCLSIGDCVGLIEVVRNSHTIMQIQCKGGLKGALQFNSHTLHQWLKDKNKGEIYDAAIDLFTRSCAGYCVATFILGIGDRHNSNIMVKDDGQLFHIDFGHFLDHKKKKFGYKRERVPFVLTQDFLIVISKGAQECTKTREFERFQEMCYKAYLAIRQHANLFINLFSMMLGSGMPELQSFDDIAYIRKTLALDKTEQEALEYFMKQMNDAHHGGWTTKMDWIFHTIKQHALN

Compound	outcome	AC50
COP(=S)(OC)Oc1c(Cl)cc(C)cc1Cl	inactive	
ClCCBr		383 nM (active)
O=[N+]([O-])c1ccc2c3c(cccc13)CC2	inactive	
CCNc1nc(NC(C)(C)C)nc(SC)n1	inactive	
COP(=S)(OC)Oc1cc(Cl)c(Cl)cc1Cl	inactive	
C(=NC1CCCCC1)=NC1CCCCC1	inactive	
CC(C)C1CCC(Cc2ccc(Cl)cc2)C1(O)Cn1cncn1 (stereo not drawn)	inactive	
Cc1ccccc1N	inactive	

The compounds below were run against human Phosphatase and Tensin Homolog (PTEN), PTEN (gene 5728) (UniProt P60484) (assay: NVS_ENZ_hPTEN: NovaScreen (NVS) Enzymatic Assay for human Phosphatase and Tensin Homolog (PTEN) (AID 2283203)).
Outline: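 Cell-free recombinant human PTEN with fluorescent substrate; product separated by electrophoretic mobility shift and read by fluorescence 1 h after dosing. Primary screen in duplicate at 25 uM, actives followed in concentration series versus DMSO.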

Sequence of human Phosphatase and Tensin Homolog (PTEN), PTEN (gene 5728) (P60484 whole entry, looked up): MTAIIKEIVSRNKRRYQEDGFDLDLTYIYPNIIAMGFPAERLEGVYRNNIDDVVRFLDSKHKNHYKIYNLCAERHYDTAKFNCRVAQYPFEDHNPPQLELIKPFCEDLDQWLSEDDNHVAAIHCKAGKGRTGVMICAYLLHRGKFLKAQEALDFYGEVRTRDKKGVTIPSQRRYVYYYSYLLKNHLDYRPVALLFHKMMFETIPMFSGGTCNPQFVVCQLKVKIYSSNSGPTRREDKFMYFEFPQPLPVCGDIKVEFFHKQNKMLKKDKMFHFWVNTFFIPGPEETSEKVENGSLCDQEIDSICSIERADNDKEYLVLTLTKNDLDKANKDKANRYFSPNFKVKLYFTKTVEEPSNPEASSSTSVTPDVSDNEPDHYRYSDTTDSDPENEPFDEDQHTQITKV

Compound	AC50	outcome
CN(CCCC(=O)c1cccnc1)N=O	0.00229 µM (active)	
COC[C@H](C)N(C(=O)CCl)c1c(C)csc1C		inactive
COP(=S)(OC)Oc1cc(Cl)c(Cl)cc1Cl		inactive
N#CCc1ccc(Cl)cc1	1.32 µM (active)	
O=C(c1ccccc1)C(Cl)Cl	14.1 µM (active)	
